This passage reports composite z-score and z-score results from PubChem BioAssay.

The subject of one test is XIP peptide (Xip251-270). Nature of the test: compounds binding XIP fragment 251-270 – biochemical, small-molecule microarray, fluorescence 635/667 nm, 0.5 µg/mL protein, primary screen (AID 1183). Particulars: fluorescence 635 nm, higher = more signal.
Consider `COc1ccc([Si](C)(C)[C@@H]2[C@@H](CCO)O[C@]3(C(=O)N(Cc4ccc(NC(C)=O)cc4)c4ccccc43)[C@H]2C)cc1`, for which the composite z-score was found to be 0.811.
The same measure, in the same setting: the result for `CN(C)c1ccc(C(O)C2C=CC3C(=O)N(c4ccccc4)C(=O)C3N2Nc2ccccc2F)cc1` (stereo not given) reads 0.265.
For `CC(C)(C)OC(=O)CC[C@]1(C(=O)NCc2ccccc2)N=C(c2ccc(OCCCO)cc2)O[C@H]1c1ccccc1`, the composite z-score was 0.846.
Take `CC(C)[Si]1(C(C)C)O[C@@H](c2ccccc2)c2cc(C3CC3)nc(-c3ccccc3)c21`: the composite z-score is 0.555.
In the case of `CC(C)NC(=O)[C@@]1(c2ccc([N+](=O)[O-])cc2)CC(=O)N(CC23CC4CC(CC(C4)C2)C3)[C@@H]1c1ccc(CO)cc1I`, the composite z-score is 0.704.
The same measure, in the same setting: the result for `COCC1=C2[C@@H](CCc3ccccc3)OB(O)C[C@@H]2n2c(=O)n(-c3ccccc3)c(=O)n2C1` reads 0.835; that for `O=C1O[C@@H](c2ccccc2)[C@@H](c2ccccc2)N2[C@@H](c3ccc(O)cc3)[C@]3(C(=O)Nc4ccccc43)[C@@H](C(=O)O)[C@H]12`, 0.632.
As for `O=C1c2ccccc2[C@@]2(Cc3ccccc3N(C3CC3)C2=O)[C@H](c2ccc(CO)cc2)N1Cc1ccccc1C(F)(F)F`, the composite z-score was found to be 0.926.
Turning to `CC(C)(C)OC(=O)CC[C@]1(C(N)=O)COC(c2ccc(OCCCO)cc2)=N1`, the composite z-score was 0.223.

Tested on in another test: not listed separately
Nature of the test: blood-stage malaria parasite viability loss – strain 3D7, DAPI fluorescence, 100 nL, primary screen (AID 1184).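 Also: parasites grown inside human red blood cells in medium with human serum.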 The following applies: P. falciparum 3D7 growth, 3 d, higher = more signal.
`COC(=O)C1(C)C=C2C(=C(c3ccccc3)C(=O)C2C)CN1` (stereo not given) displayed a z-score of -0.0619.
`C=CCC(OC(C)=O)[C@@H]1[C@@H](N(Cc2cc3ccccc3o2)C(=O)Cc2ccc(F)cc2)c2cc(OCCCO)ccc2N1C(=O)Cc1ccc(OC)cc1` (stereo not given in full) returned a z-score of 0.163.
`COc1ccccc1CN1C(=O)c2ccccc2[C@@]2(Cc3ccccc3N(C(C)C)C2=O)[C@@H]1c1ccc(CO)cc1`: the z-score was found to be 0.559.
`N#Cc1ccc(NN2C(C(O)c3cc(C(F)(F)F)cc(C(F)(F)F)c3)C=CC3C(=O)N(c4ccccc4)C(=O)C32)cc1` (stereo not given) showed a z-score of -0.496.
With `COc1ccccc1CN1C(=O)c2ccccc2[C@@H](C(=O)NCC(F)(F)F)[C@@H]1c1ccc(CO)cc1`, the z-score is -1.19.
As for `CN(C)C(=O)[C@@]1(Cc2ccccc2)N=C(c2ccc(OCCCO)cc2)O[C@H]1c1ccccc1CN=[N+]=[N-]`, the z-score is -2.11.
Molecule `CCCCC(=C=CC[C@H](O)c1ccccc1OCCO)C[C@H](O)COCc1ccccc1` came in with a z-score of -1.21.
In turn, `CCCC[C@@H]1C[C@H]1[C@@H](NS(=O)(=O)c1cccc2cccnc12)c1ccc(-c2ccccc2)cc1` had a z-score of -0.299.
`Cn1cccc1C(O)C1C=CC2C(=O)NC(=O)C2N1Nc1ccccn1` (stereo not given) had a z-score of -0.119.
The molecule `C=C(/C(=C/C[C@H](OC(=O)c1ccncc1)c1ccc(OCCO)cc1)c1cnc2ccccc2c1)C(C)C` came in with a z-score of -2.84.
`COC(=O)[C@@]1(Cc2ccc(F)cc2)[C@H]2c3cc(C(=O)N(C)C)n(Cc4ccc(OC)c(OC)c4)c3C[C@H]2CN1C(=O)c1ccccc1` yielded a z-score of -1.03.
With `CC(C)NC(=O)[C@@H]1c2ccccc2C(=O)N(CC23CC4CC(CC(C4)C2)C3)[C@H]1c1ccc(CO)cc1`, the z-score was -1.84.
The same measure, in the same setting: under `O=C1O[C@@H](c2ccccc2)[C@@H](c2ccccc2)N2[C@@H](c3ccccc3OCCO)[C@]3(C(=O)Nc4ccc(C#CCCO)cc43)[C@@H](C(=O)O)[C@H]12` stands -1.69; under `CN(C)CCCNC(=O)[C@@H]1c2ccccc2C(=O)N(Cc2cc(F)cc(C(F)(F)F)c2)[C@H]1c1ccc(CO)cc1`, -0.1; under `CCCNC(=O)[C@@H]1c2ccccc2C(=O)N(c2ccc(C)cn2)[C@H]1c1ccc(CO)cc1`, 0.167.
On to `COC(=O)[C@H]1COC(c2ccc(OCCCO)cc2)=N1`, for which the z-score is -0.264.
On the same count and under the same terms, the result for `CO[C@H]1O[C@H](CO)[C@@H](OC(=O)Nc2ccc3c(c2)OCO3)[C@H](OC(=O)Nc2ccccc2-c2ccccc2)[C@@H]1OC(=O)Nc1ccccc1-c1ccccc1` reads -2.6; that for `COCCCNC(=O)[C@@]1(C)c2ccccc2C(=O)N(Cc2ccc(OC(F)(F)F)cc2)[C@H]1c1ccc(CO)cc1`, -0.313; that for `COCCCNC(=O)[C@@]1(CCS(=O)(=O)c2ccccc2)N=C(c2ccc(OCCCO)cc2)O[C@H]1c1ccccc1`, -1.62.
Turning to `C/C=C\[C@@H](NCc1ccccc1Br)[C@@H](O)Cc1ccccc1`, the z-score was -1.64.
Consider `CN1C(=O)[C@@]2(CCC(=O)OC(C)(C)C)N=C(c3ccc(OCCCO)cc3)O[C@H]2c2ccccc21`, for which the z-score is -2.1.
Regarding `O=C(CS)NCCCCCNC(=O)[C@@H]1C[C@@H]2C(=O)N[C@@H](Cc3ccccc3)C(=O)N2[C@@H]1c1ccc(O)cc1`, the z-score is -0.14.
`C#C[C@@H](CC)O[Si](C#Cc1ccc(Oc2ccccc2)cc1)(C(C)C)C(C)C` displayed a z-score of -0.968.
Molecule `COC(=O)[C@]1(CO)N=C(c2ccc(OCCCO)cc2)O[C@@H]1c1ccccc1N=[N+]=[N-]` showed a z-score of -0.313.
Take `COc1ccc([Si](C)(C)[C@@H]2[C@@H](CC(=O)N3CCC[C@H]3CO)O[C@]3(C(=O)N(Cc4cccc(N5CCC5=O)c4)c4ccccc43)[C@H]2C)cc1`: the z-score is -0.744.
Molecule `COC(=O)[C@@]1(Cc2ccc(OC)cc2)[C@H]2c3cc(C(=O)N4CCCC4)n(Cc4cc(F)c(F)c(F)c4)c3C[C@H]2CN1C(=O)c1ccccc1` returned a z-score of -1.56.
Still for that read-out and setting: under `C=C(CCCC)C(=O)CC[C@@H](OC(C)=O)c1cccc(OCCO)c1` stands -1.47.
On the same count and under the same terms, under `COc1ccc([Si](C)(C)[C@@H]2[C@@H](CCO)O[C@]3(C(=O)N(Cc4ccc(NC(C)=O)cc4)c4ccccc43)[C@H]2C)cc1` stands -2.92; under `CN(C)c1ccc(C(O)C2C=CC3C(=O)N(c4ccccc4)C(=O)C3N2Nc2ccccc2F)cc1` (stereo not given), -0.0341; under `CC(C)(C)OC(=O)CC[C@]1(C(=O)NCc2ccccc2)N=C(c2ccc(OCCCO)cc2)O[C@H]1c1ccccc1`, -1.58.
On to `CC(C)[Si]1(C(C)C)O[C@@H](c2ccccc2)c2cc(C3CC3)nc(-c3ccccc3)c21`, for which the z-score is 0.0193.
`CC(C)NC(=O)[C@@]1(c2ccc([N+](=O)[O-])cc2)CC(=O)N(CC23CC4CC(CC(C4)C2)C3)[C@@H]1c1ccc(CO)cc1I` displayed a z-score of -0.705.
`COCC1=C2[C@@H](CCc3ccccc3)OB(O)C[C@@H]2n2c(=O)n(-c3ccccc3)c(=O)n2C1`: the z-score was determined as 1.25.
In turn, `O=C1O[C@@H](c2ccccc2)[C@@H](c2ccccc2)N2[C@@H](c3ccc(O)cc3)[C@]3(C(=O)Nc4ccccc43)[C@@H](C(=O)O)[C@H]12` showed a z-score of -1.73.
`O=C1c2ccccc2[C@@]2(Cc3ccccc3N(C3CC3)C2=O)[C@H](c2ccc(CO)cc2)N1Cc1ccccc1C(F)(F)F` yielded a z-score of -1.42.
For `CC(C)(C)OC(=O)CC[C@]1(C(N)=O)COC(c2ccc(OCCCO)cc2)=N1`, the z-score was determined as 0.0099.
